A short description of test [1]: qHTS assay to identify small molecule agonists of the estrogen receptor alpha (ER-alpha) signaling pathway in the presence of an antagonist - cell viability counter screen (AID 1259386). Also: nearly all actives have a fitted effect of over 30% in size. Also: potency is read from the fitted curve at half-maximal effect. As to activity change, negative = cytotoxicity: series mostly up to about 92 µM. The method in brief: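 Read-out: CellTiter-Fluor fluorescence after 1hr reagent incubation, measured in the same wells as the luciferase readout. VM7Luc4E2 cells were exposed to 15 compound concentrations with 10.0nM ICI-182,780 for 22hr at 37C.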

For test [2], the target named is Progesterone receptor (Homo sapiens) (UniProt P06401). Description: qHTS assay to identify small molecule agonists of the progesterone receptor (PR) signaling pathway (AID 1346784; calls by dose curve; also: nearly all actives have a fitted effect of over 30% in size). Put shortly: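 Compounds were tested for PR agonism in HEK 293T cells bearing a beta-lactamase gene under UAS control. Treatment lasted 16 hr at 37C; signal came from fluorescence of a FRET substrate.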
For orientation: In qHTS, concentration-response curves come from the screen itself.

The target is the same in test [3]. Description: qHTS assay to identify small molecule antagonists of the progesterone receptor (PR) signaling pathway (AID 1346795; active = well fitted inhibition curve with a large enough effect in the signal ratio in the repeat runs, not every such curve was filed as active; the % refers to the signal ratio; also: potency is read from the fitted curve at half-maximal effect). Put shortly: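 In HEK293T cells bearing the PR-UAS-bla reporter, compound effects on promegestone-driven (1 nM) beta-lactamase expression are assessed after 16 hr using a fluorescent FRET substrate incubated 2 hr at room temperature.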

A short description of test [4]: qHTS assay to identify small molecule agonists of the progesterone receptor (PR) signaling pathway - cell viability counter screen (AID 1346799; calls by dose curve; also: nearly all actives have a fitted effect of over 45% in size). The method in brief: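 Here, 3,000 PR-UAS-bla HEK293T cells per well were treated with compounds for 16 hr after a 6 hr preincubation at 37C and 5% CO2; cell viability is the CellTiter-Glo luminescence signal.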
Test [5] in a line: qHTS assay to identify small molecule antagonists of the TGF-beta/Smad signaling pathway - cell viability counter screen (AID 1346824). Also: nearly all actives have a fitted effect of over 50% in size. The method in brief: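 SBE-bla HEK 293T cells were plated overnight at 37 C, then given compounds in DMSO plus TGF-beta1 (added as 0.25 ng/mL solution) for 5 hr. After the bla read, CellTiter-Glo was added to the same wells and luminescence read after 30 min at room temperature.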

Test [6] in a line: qHTS assay to identify small molecule agonists of the TGF-beta/Smad signaling pathway - cell viability counter screen (AID 1346829). Also: top concentration of the series differs between compounds; nearly all actives have a fitted effect of over 45% in size. Put shortly: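 HEK 293T SBE-bla line, 5 hr compound exposure at 37 C, multiplexed CellTiter-Glo viability read by luminescence.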
The nature of test [7]: qHTS assay to identify small molecule agonists of the TGF-beta/Smad signaling pathway (AID 1346859; active = well fitted activation curve with a large enough effect in the signal ratio in the repeat runs, not every such curve was filed as active; the % refers to the signal ratio; also: series mostly up to about 77 µM). The method in brief:
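Each well held 4,000 SBE-bla HEK 293T cells incubated overnight before compound addition; 5 hr later the cleavable FRET substrate went on for 2 hr at room temperature, and fluorescence was read at two emissions.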

Test [8] concerns the target Thyrotropin-releasing hormone receptor (Homo sapiens) (UniProt P34981). Description: qHTS assay to identify small molecule antagonists of the thyrotropin-releasing hormone receptor (TRHR) signaling pathway (AID 1346877; active = well fitted inhibition curve with a large enough effect in the repeat runs, not every such curve was filed as active; also: series mostly up to about 51 µM). Put shortly:
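HEK293/TRHR cells, 18 h, 37 °C; Ca2+ dye 2 h; cpd 5 min RT; TRH 1 nM final; fluorescence read 3 min, 1 s intervals; 15 concs, triplicate.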

A short description of test [9]: qHTS assay to identify small molecule antagonists of the progesterone receptor (PR) signaling pathway - cell viability counter screen (AID 1346798). Also: series mostly up to about 92 µM; nearly all actives have a fitted effect of over 50% in size. The method in brief: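 Following a 4 hr attachment, PR-UAS-bla HEK293T cells in charcoal-stripped FBS medium were exposed to compounds with R5020 for 16 hr; CellTiter-Glo was added and luminescence read after 30 min at room temperature.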

A number with no mark means an inactive call. Inconclusive results are not listed. Active and inactive are the calls of the source. Unless noted, calls follow the shape of the dose curve; as a rule, active = well fitted curve in the direction sought with a large enough effect in the repeat runs; inconclusive = weak or mixed curves; inactive = no such curve, though single readings can be large; an effect the other way counts as inactive or inconclusive.
% is scaled to controls: 0 for no effect and ±100 for the full control effect.

Progesterone receptor (Homo sapiens), sequence (P06401 whole entry, looked up): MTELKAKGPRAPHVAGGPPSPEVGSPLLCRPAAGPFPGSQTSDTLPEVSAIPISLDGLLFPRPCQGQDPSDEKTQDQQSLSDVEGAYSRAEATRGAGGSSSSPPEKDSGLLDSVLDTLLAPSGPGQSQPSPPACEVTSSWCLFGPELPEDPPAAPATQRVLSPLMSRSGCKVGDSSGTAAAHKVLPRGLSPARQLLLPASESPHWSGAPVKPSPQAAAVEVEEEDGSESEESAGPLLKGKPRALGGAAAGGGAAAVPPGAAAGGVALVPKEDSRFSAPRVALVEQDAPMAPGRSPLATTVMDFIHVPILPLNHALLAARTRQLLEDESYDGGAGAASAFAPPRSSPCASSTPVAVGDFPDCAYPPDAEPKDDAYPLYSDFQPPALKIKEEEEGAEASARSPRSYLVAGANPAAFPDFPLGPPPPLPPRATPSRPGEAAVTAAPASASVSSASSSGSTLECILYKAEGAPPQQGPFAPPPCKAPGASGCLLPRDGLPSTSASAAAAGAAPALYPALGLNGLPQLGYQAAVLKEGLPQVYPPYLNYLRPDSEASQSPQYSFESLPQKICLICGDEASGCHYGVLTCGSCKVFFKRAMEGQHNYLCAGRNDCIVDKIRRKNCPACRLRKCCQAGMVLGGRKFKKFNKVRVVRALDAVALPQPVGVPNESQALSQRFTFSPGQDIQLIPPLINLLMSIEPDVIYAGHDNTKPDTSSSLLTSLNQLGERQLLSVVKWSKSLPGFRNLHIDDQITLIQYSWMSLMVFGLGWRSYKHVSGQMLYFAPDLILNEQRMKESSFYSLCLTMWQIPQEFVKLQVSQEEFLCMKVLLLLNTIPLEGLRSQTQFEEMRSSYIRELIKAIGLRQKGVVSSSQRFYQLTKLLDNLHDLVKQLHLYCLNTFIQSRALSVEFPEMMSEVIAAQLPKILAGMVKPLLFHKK
Thyrotropin-releasing hormone receptor (Homo sapiens), sequence (P34981 whole entry, looked up): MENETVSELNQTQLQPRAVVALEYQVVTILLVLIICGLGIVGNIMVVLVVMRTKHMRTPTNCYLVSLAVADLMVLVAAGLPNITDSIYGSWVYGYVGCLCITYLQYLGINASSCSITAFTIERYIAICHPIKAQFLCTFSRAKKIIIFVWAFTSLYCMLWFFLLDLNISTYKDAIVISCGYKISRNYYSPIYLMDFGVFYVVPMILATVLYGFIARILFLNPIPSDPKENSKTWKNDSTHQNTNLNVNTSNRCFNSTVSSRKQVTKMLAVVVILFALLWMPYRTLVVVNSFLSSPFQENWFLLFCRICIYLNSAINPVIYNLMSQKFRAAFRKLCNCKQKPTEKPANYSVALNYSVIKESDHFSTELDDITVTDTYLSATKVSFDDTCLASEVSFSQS

As to `Cc1cc(S(=O)(=O)O)ccc1N=Nc1c(O)ccc2ccccc12`, in test [1], the Potency was 27.3 µM (active). Moreover, the Potency result in test [2], in [3] and in test [4] was “inactive” throughout. The outcome in [5], in [6] and in test [7] was inactive.
`O=C(Nc1ccc([N+](=O)[O-])cc1)Nc1ccc([N+](=O)[O-])cc1`: the Potency result in test [1], in test [2] and in test [3] was “inactive” in each case. Further, the call in test [6], in test [7] and in test [8] was inactive.
With `CC(C)(C)C(=O)C(Oc1ccc(Cl)cc1)n1ccnc1` (stereo not given), the Potency result in [1], in [2] and in test [9] was “inactive” each time. Also, in test [3], the Potency is 23.7 µM (active). Besides, the outcome in test [5], in [6], in [7] and in [8] was inactive.
As to `O=C(O)c1cccc(O)c1`, the Potency entry in test [1], in test [2], in test [3], in [9] and in test [4] was “inactive” throughout. For the same compound, the compound was called inactive in [6], in test [7] and in test [8].
As for `O=C(/C=C/c1ccccc1)OCCCc1ccccc1`, the Potency result in test [1], in [2], in [3] and in test [4] was “inactive” in each case. Moreover, the compound was called inactive in test [5] and in [6].
For the compound `[O]=[Bi]`, the values for the activity change, negative = cytotoxicity in [1], in test [4] and in [6] were -3.93% [at 8.39 µM], 0% [at 8.39 µM] and -9.02% [at 6.97 µM], respectively. The activation in test [2] is 4.47% [at 8.39 µM]; in [7], 2.8% [at 6.97 µM]. In addition, in test [5], the viability change, negative = cytotoxic was -10.5% [at 6.97 µM]. The activity, negative = inhibition in test [8] was 3.48% [at 4.65 µM].
In the case of `CC1=C(/C=C/C(C)=C\C=C\C(C)=C\C(=O)O)C(C)(C)CCC1`, the Potency entry in test [9] is “inactive”. In addition, the compound was called inactive in test [5], in test [6] and in test [8].
Turning to `CCCOc1ccc(S(=O)(=O)N2CCN(CC)CC2)cc1-c1nc2c(CC)n(Cc3ccccn3)nc2c(=O)[nH]1`, the Potency result in test [1], in test [2] and in test [4] was “inactive” in each case. Besides, the compound was called inactive in test [5], in [6] and in [8].
Consider `CC(=O)OCC(=O)[C@H]1CC[C@H]2[C@@H]3CCC4=CC(=O)CC[C@]4(C)[C@H]3CC[C@]12C`, for which the Potency result in test [1], in test [3] and in [9] was “inactive” throughout. For the same compound, the compound was classed as inactive in test [5], in [6], in test [7] and in test [8].
For `CCCCC(=O)O[C@]1(C(=O)CO)CC[C@H]2[C@@H]3CCC4=CC(=O)CC[C@]4(C)[C@H]3[C@@H](O)C[C@@]21C`, the Potency entry in test [1], in test [3], in [9] and in [4] was “inactive” in each case. The result in [5], in test [6], in test [7] and in test [8] was inactive.
With `Cc1cc2nc3ccc(=[N+](C)C)cc-3sc2cc1N`, the Potency in test [1] is 29.8 µM (active). For the same compound, the Potency entry in [4] is “inactive”. In addition, the compound was called inactive in test [6] and in test [7].
As to `CCCCC1C(=O)N(c2ccccc2)N(c2ccc(O)cc2)C1=O` (stereo not given), the Potency entry in test [1] is “inactive”. The compound was called inactive in [5].
Consider `Cc1nc2ccccn2c(=O)c1CCN1CCC(C(=O)c2ccc(F)cc2)CC1`, for which the Potency result in test [2], in test [3], in test [9] and in [4] was “inactive” each time. Also, the result in [5], in [6], in test [7] and in [8] was inactive.
With `CCC(C)=O`, the Potency entry in [1], in [9] and in [4] was “inactive” each time. The result in test [6] and in [7] was inactive.
Take `CC(COc1ccc(C(C)(C)C)cc1)OS(=O)OCCCl` (stereo not given): in [1], the Potency entry was “inactive”. The result in test [5], in test [6] and in test [7] was inactive.
As to `C/C=C/C=C/CCCCCCCO`, in test [2], the Potency result was “inactive”. Besides, the compound was called inactive in test [5], in test [6] and in test [8].
Consider `C[C@@H]1C[C@H]2[C@@H]3CCC4=CC(=O)C=C[C@]4(C)[C@@]3(F)[C@@H](O)C[C@]2(C)[C@H]1C(=O)CO`, for which the Potency result in [1], in test [3] and in test [9] was “inactive” in each case. Besides, the compound was called inactive in test [5], in test [6], in test [7] and in [8].
As for `Cc1cc(C(=C2C=CC(=Nc3ccc(S(=O)(=O)O)cc3S(=O)(=O)O)C=C2)c2ccc(Nc3ccc(S(=O)(=O)O)cc3)cc2)ccc1N`, the Potency result in test [2], in [3], in [9] and in [4] was “inactive” each time. Also, the compound was called inactive in test [6], in test [7] and in [8].
Regarding `COCc1c(C(C)C)nc(C(C)C)c(/C=C/[C@@H](O)C[C@@H](O)CC(=O)O)c1-c1ccc(F)cc1`, the Potency result in test [1] and in test [2] was “inactive” each time. Moreover, the outcome in [5], in test [6] and in test [7] was inactive.
Regarding `CCCCN(CCCC)CCCOC(=O)c1ccc(N)cc1`, the Potency entry in [9] was “inactive”. In addition, the call in test [5], in [6] and in test [7] was inactive.
With `CC(C)OCC1CO1` (stereo not given), the Potency result in test [1] and in test [2] was “inactive” throughout. Besides, the result in test [5], in [6] and in test [8] was inactive.
For the compound `Cc1nccn1-c1ccc(Sc2cccc(C3(C(N)=O)CCOCC3)c2)cc1`, the call in test [6], in test [7] and in test [8] was inactive.
On to `CCC1(C)CC(=O)NC1=O` (stereo not given), for which the Potency entry in [2], in test [3], in test [9] and in [4] was “inactive” throughout. Further, the compound was classed as inactive in [5], in test [6], in [7] and in [8].
On to `Fc1ccccc1[C@@H](F)COC1CCC(Nc2ncnc3[nH]ncc23)CC1` (stereo not given in full), for which, in [3], the Potency was 27.3 µM (active). Moreover, the result in [5], in test [6] and in test [8] was inactive.
For the compound `Cc1ccc(S(=O)(=O)NC2CCCCC2)cc1`, the Potency result in test [2] was “inactive”. For the same compound, the Potency in test [3] was 27.1 µM (active). The call in test [5], in test [6], in [7] and in [8] was inactive.
With `CO[C@H]1C=CO[C@@]2(C)Oc3c(C)c(O)c4c(O)c(c5c(c4c3C2=O)=NC2(CCN(CC(C)C)CC2)N=5)NC(=O)/C(C)=C\C=C/[C@H](C)[C@H](O)[C@@H](C)[C@@H](O)[C@@H](C)[C@H](OC(C)=O)[C@@H]1C`, in test [1], the Potency was 26.7 µM (active). Also, the Potency entry in [3] was “inactive”. For the same compound, the outcome in test [6] and in [8] was inactive.
Consider `C=CC(C)(C)CC(=O)OC`, for which the Potency entry in [1] and in test [9] was “inactive” throughout. Also, the call in test [5], in test [6], in test [7] and in [8] was inactive.
With `O=C(C(=O)c1ccccc1)c1ccccc1`, the Potency result in test [1], in test [3], in [9] and in test [4] was “inactive” in each case. Besides, the compound was called inactive in test [5], in test [6] and in test [7].

(Values after PubChem BioAssay (Tox21).)
